The list is not random: actives were taken first. Their share in the collection is about 2.6%.
eIF4H inh = inhibitors of RNA binding by human eIF4H; Q15056; eIF4H fluorescence polarization binding assay; inhibition, % at 35 µM; actives 0.94% (n = 290,000);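 also: calls also rest on retests at 20 µM and on dose response follow-up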
PHOSPHO1 block = PHOSPHO1 (human) inhibition | Q8TCT1 | recombinant PHOSPHO1, absorbance phosphatase assay | inhibition, % at 13.3 µM | actives 1.1% (n = 290,000); in the data active = inhibition above about 60%
Target sequence (Q8TCT1 whole entry, looked up): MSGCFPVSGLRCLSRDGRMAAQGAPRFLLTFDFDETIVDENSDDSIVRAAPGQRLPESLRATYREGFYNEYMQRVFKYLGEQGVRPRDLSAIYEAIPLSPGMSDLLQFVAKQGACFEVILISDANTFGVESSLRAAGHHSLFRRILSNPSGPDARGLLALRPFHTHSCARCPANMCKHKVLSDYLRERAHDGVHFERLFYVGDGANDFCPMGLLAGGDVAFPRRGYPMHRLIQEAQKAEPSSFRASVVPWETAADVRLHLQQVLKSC
PABP polyA inh = blocks human PABP binding to poly(A) RNA | actives 1% (n = 290,000) | inhibition, % at 35 µM | P11940 | fluorescence polarization;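 also: calls also rest on retests at 20 µM and on dose response follow-up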
PABP1 MLLE inh = inhibitors of microRNA-mediated deadenylation, human PABP1 MLLE binding. actives 0.36% (n = 360,000). P11940. GST-MLLE / FITC-PAM2 fluorescence polarization. inhibition, % at 20 µM; in the data active = inhibition above about 35%, passing the limit was not always enough;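 also: plate controls were DMSO wells with GST-MLLE for no effect and wells lacking GST-MLLE protein for full effect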
CRFBP-R2 block = blocks CRF-induced signaling of the CRF-BP/CRF-R2 complex | HEK293 CRF-R2/CRF-BP, CRF-induced calcium fluorescence | inhibition, % at 11.8 µM | actives 0.59% (n = 350,000) | AID 588475;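 active = inhibition of the ligand-induced calcium signal above about 50% at the single tested concentration, limit read from the data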
* = called active by the depositor; i = inactive; u = inconclusive; x = no result shown; + = active, no number; ! = not active in a repeat. Unless noted, no rule for the calls is given here.

SMILES | eIF4H inh | PHOSPHO1 block | PABP polyA inh | PABP1 MLLE inh | CRFBP-R2 block
COc1ccc(CNc2ccc(S(N)(=O)=O)cc2)cc1 | 1 | 9 | 3 | 57* | 20
Cc1cccc(C(O)c2ncc(-c3ccccc3)[nH]2)c1C (stereo not drawn) | x | x | x | -14 | x
Cc1ccc(C2=NC(C(F)(F)F)(C(F)(F)F)c3c(n(-c4ccc(F)cc4)c(=O)[nH]c3=O)N2)cc1 | -2 | -47 | 0 | -1 | 24
COc1ccc(/C=N/N=C2/NC(=O)C(CC(=O)NC(N)=O)S2)cc1 (stereo not drawn) | 0 | 36 | 8 | -1 | -8
O=C(O)c1ccc(N2C(=O)c3cccc4c(C(=O)O)ccc(c34)C2=O)cc1 | 96* | 42 | + | -17 | -19
CCN(CC)c1ccc(NC(=O)c2nc3nc(C)cc(C(F)F)n3n2)cc1 | 0 | 78* | -8 | -20 | 11
CCn1ccnc1CN(C)Cc1nc(-c2cccc(Cl)c2)no1 | 1 | 57 | -6 | 5 | -4
Cc1ccc2cc(CN(C(=O)c3ccco3)c3ccccc3)c(=O)[nH]c2c1 | -7 | 16 | 6 | -6 | -3
CCN(CC)C(=O)C1=C(C)N(CCCOC)C(=O)C(CC(=O)NCCCCc2ccccc2)C1 (stereo not drawn) | x | x | x | 17 | -2
CC(=O)Nc1ccc(-c2ccnc3c2CC(C(=O)Nc2cccc(C(F)(F)F)c2)O3)cc1 (stereo not drawn) | x | x | x | 6 | x
N#Cc1c(-c2cccc(Br)c2)cc(-c2ccco2)[nH]c1=O | 76 | 15 | -5 | -3 | -1
O=c1oc2ccccc2c2oc3cc(O)c(O)cc3c12 | 101* | 4 | 80* | 19 | -4
O=C(N/C(=C/c1ccco1)C(=O)N1CCCCCC1)c1cccs1 | 62 | -1 | 45* | -7 | -13
Cc1nc(SCC(=O)c2ccccc2)n[nH]1 | 6 | 98* | -4 | 15 | -1
CN(CC(=O)Nc1ccc2c(c1)OCCO2)CC(=O)Nc1ccc(F)c(F)c1F | x | x | x | -7 | 68*
CCCn1c(-c2ccc(F)cc2)n[nH]c1=S | -5 | 91* | -6 | -16 | 9
N=C(N)N=Nc1c(O)[nH]c2ccc(Br)cc12 | -2 | 2 | 4 | -14 | -2
Cc1nn(-c2ccccc2)c(C)c1/C=N/n1c(-c2ccccc2Br)n[nH]c1=S | -1 | -16 | 0 | -46 | 71*
Cc1cc(=O)n2nc(-c3ccccc3)sc2n1 | 56* | 21 | 65* | -3 | 13
O=C(Sc1cccc2cccnc12)c1ccccc1Br | -6 | 15 | 5 | 37* | x
O=C(CN1C(=O)NC2(CCCCCCC2)C1=O)NC1CCCc2ccccc21 (stereo not drawn) | 4 | 173* | 4 | -15 | -10
O=C1C2C3C=CC(C3)C2C(=O)N1c1cccc2cccnc12 (stereo not drawn) | 9 | -28 | 2 | 6 | -1
OCCC1CN(Cc2cnn(-c3ccc(F)cc3)c2)CCN1Cc1ccsc1 (stereo not drawn) | -1 | 60* | -3 | 2 | -6
COc1ccc(S(=O)(=O)N(CC(C)C)C2CCS(=O)(=O)C2)cc1OC (stereo not drawn) | x | x | x | 2 | 71*
Cc1ccc(N2C(=O)C3C4C=CC(CNC(=S)Nc5cccc(Cl)c5)(O4)C3C2=O)cc1 (stereo not drawn) | 4 | -14 | -15 | 41* | 2
SMILES | eIF4H inh | PHOSPHO1 block | PABP polyA inh | PABP1 MLLE inh | CRFBP-R2 block
CCCNC(=O)C1(C)CCN1C(=O)c1cc(C)n(C)n1 (stereo not drawn) | x | x | x | 17 | x
CCO/C(C)=N/Oc1cc(OC)cc(OC)c1 | x | x | x | 9 | x
Cc1cc(C(=O)COC(=O)c2ccncc2)c(C)n1Cc1ccco1 | 55* | -78 | 8.1* | -29 | 8
N#CC1=C(N)NC(=S)C(C(N)=O)C1c1ccccc1F (stereo not drawn) | 0 | 13 | 8 | 46* | 2
CCN(CC)c1ccc2cc(C(C)=O)c(=O)oc2c1 | u | 2 | u | -64 | -169
O=C(NC(=O)c1c(Cl)cccc1Cl)Nc1ccc(Oc2cccnc2)nc1 | -3 | 2 | -4 | 7 | -14
O=C(Nc1ccccc1OC(F)F)c1cc2c(s1)CCC2 | 84* | -6 | 5 | 1 | -7
COC(=O)c1sccc1NC(=O)Nc1ccccc1C | -4 | 37 | -5 | 0 | 0
Cc1ccc(NC(=O)c2ccccc2NS(=O)(=O)c2ccc(F)cc2)cc1S(=O)(=O)N1CCCCC1 | 3 | -7 | 4 | 15 | 98*
CC(C)NC(=O)N(C)C[C@H]1OCCCC[C@@H](C)Oc2ccc(N(C)C)cc2C(=O)N([C@H](C)CO)C[C@@H]1C | x | x | x | -13 | x
CCOc1ccccc1N1CCN(C(=O)Cc2ccc(S(=O)(=O)N3CCOCC3)s2)CC1 | x | x | x | -47 | 101*
CC1(C(=O)Nc2ccc3ccccc3c2)CCC(=O)N1CCCn1ccnc1 (stereo not drawn) | x | x | x | -6 | x
O=C(COC(=O)C1CCN(S(=O)(=O)c2ccc3c(c2)OCCO3)CC1)NC1CCCCC1 | x | x | x | 5 | -10
CN(C)CCOC(c1ccccc1)c1ccccc1 | 1.6*! | x | 98 | -6 | i
CCOC(=O)c1c(CSc2ccc(C)cc2)n(C)c2cc(Br)c(O)c(CN(C)C)c12 | 18 | 22 | 6 | 100* | -17
O=[N+]([O-])c1cc2c(c(CSc3nnc(Nc4ccccc4)s3)c1)OCOC2 | -6 | 100* | 5 | -57 | -9
CC(=O)Nc1c(C#N)c(-c2ccccc2)c(C#N)c(=O)n1-c1ccc(C)cc1 | x | x | x | -2 | x
CCC1c2ccc(C)n2CCN1C(=O)Nc1cc(Cl)ccc1OC (stereo not drawn) | 43 | -6 | 0 | 12 | 42
CC12CN(C(=O)c3ccc([N+](=O)[O-])cc3)CC(C)(CN(C(=O)c3ccc([N+](=O)[O-])cc3)C1)C2=O | -14 | 15 | -10 | x | -1
Brc1ccc2nc(C3CCCCC3)c(Cc3ccsc3)n2c1 | x | x | x | 27 | x
COc1ccc(NC(=O)N(C)C[C@H]2OCCCC[C@H](C)Oc3ccc(NC(=O)Nc4ccc5c(c4)OCO5)cc3C(=O)N([C@@H](C)CO)C[C@@H]2C)cc1 | x | x | x | 8 | 0
CCN1C(=O)/C(=C2/C=Cc3ccccc3N2C)OC1=S | 5 | 65* | -2 | 8 | 4
COc1ccc(-c2nn(-c3ccccc3C)cc2CNCc2cccnc2)cc1F | 13 | 11 | 6 | 5 | 73*
Cc1[nH]c2ccccc2c1/C=C/C(=O)c1ccncc1 | 72* | 32 | 52* | -75 | -18
O=C(Nc1ccc(F)c(Cl)c1)c1cc(C2CCCN(C(=O)CCc3ccccc3)C2)on1 (stereo not drawn) | x | x | x | 7 | x
O=c1cc(CN2CCN(c3ccc(Cl)c(Cl)c3)CC2)c2c(ccc3ccccc32)o1 | x | x | x | -11 | x
O=C(c1[nH]c(C(F)(F)F)nc1-c1ccccc1)N1CCN(c2ncccn2)CC1 | x | x | x | -2 | x
O=C(O)CCCNc1cc(N2CCN(C(=O)c3ccco3)CC2)c2noc3c2c1C(=O)c1ccccc1-3 | u | -4 | u | -53 | 9
CS(=O)(=O)N(CC(=O)N1CCN(Cc2ccccc2)CC1)c1ccccc1Br | 5 | x | 13 | -2 | 3
C[C@@H]1CCCCO[C@H](CN(C)S(=O)(=O)c2cn(C)cn2)[C@@H](C)CN([C@H](C)CO)C(=O)c2cc(NC(=O)c3ccncc3)ccc2O1 | x | x | x | -52 | 2

Screening data as filed in PubChem BioAssay.
